# From the supplement of paper PMC8285479
# Structures can show the parent of a compound that is named as a salt. ± gives the standard deviation of the averaged measurements. In all, about 1,900 compounds were measured (“normalised cell viability (NPI; 0 = phenylarsine oxide control, 1 = DMSO control)”: median about 1, lowest 2% from about 0.039 on). This excerpt belongs to a sample that is enriched for the lowest values.
# Test system: NCI-H1944
# Experiment: normalised cell viability (NPI; 0 = phenylarsine oxide control, 1 = DMSO control) (fraction of DMSO control); NCI-H1944 is a non-small cell lung cancer line; higher = more viable cells (less compound toxicity)
# Conditions: 6 days
# [1] = glucocorticoid arm: hydrocortisone 2.75 uM co-treatment, compound 1 µM
# [2] = glucocorticoid arm: hydrocortisone 2.75 uM co-treatment, compound 5 µM
# [3] = glucocorticoid arm: hydrocortisone 2.75 uM pre-treated 2 days and continued, compound 1 µM
# [4] = glucocorticoid arm: hydrocortisone 2.75 uM pre-treated 2 days and continued, compound 5 µM
# [5] = glucocorticoid arm: vehicle, compound 1 µM
# [6] = glucocorticoid arm: vehicle, compound 5 µM
# 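Also: CTB read-out in 384-well plates, triplicate wells, NPI normalised per plate against 1 µM phenylarsine oxide (0) and 0.1% DMSO (1) controls.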
Structure (SMILES),normalised cell viability [1],normalised cell viability [2],normalised cell viability [3],normalised cell viability [4],normalised cell viability [5],normalised cell viability [6]
CN[C@@H]1C[C@H]2O[C@@](C)([C@@H]1OC)n1c3ccccc3c3c4c(c5c6ccccc6n2c5c31)C(=O)NC4 [Staurosporine],0.0825 ± 0.0098,0.0186 ± 0.003,0.246 ± 0.01,0.0923 ± 0.017,0.0216 ± 0.0022,0.00445 ± 0.0013
"C[C@@H](N)Cc1cnc[nH]1 [Histamine, R(-)-alpha-methyl-, dihydrochloride]",0.997 ± 0.0027,0.997 ± 0.011,1,0.994 ± 0.014,0.9917 ± 0.0045,0.9963 ± 0.0032
NC(CP(=O)(O)O)C(=O)O (racemic) [(±)-2-Amino-3-phosphonopropionic acid],0.993 ± 0.0066,0.9903 ± 0.0093,1.005 ± 0.0087,1 ± 0.013,0.9877 ± 0.0049,0.998 ± 0.013
"CCc1c(C(=O)OC)ncc2[nH]c3cc(OC)c(OC)cc3c12 [Methyl 6,7-dimethoxy-4-ethyl-beta-carboline-3-carboxylate]",1.01 ± 0.016,1.023 ± 0.0058,1.01 ± 0.01,1.03 ± 0.01,0.9997 ± 0.0091,1.003 ± 0.0058
COc1cc(CC(C)N)c(OC)cc1I (racemic) [(±)-DOI hydrochloride],1.01 ± 0.01,0.983 ± 0.023,0.998 ± 0.013,1.02 ± 0.01,0.998 ± 0.0035,0.994 ± 0.004
Oc1ncc(N(CCCl)CCCl)c(O)n1 [Uracil mustard],0.972 ± 0.007,1.06 ± 0.011,1.043 ± 0.0058,1.033 ± 0.0058,0.244 ± 0.021,1.01 ± 0.011
C[C@@]12C(=O)OC(=O)[C@]1(C)[C@H]1CC[C@@H]2O1 [Cantharidin],0.9967 ± 0.0035,0.00641 ± 0.0033,1.05 ± 0.021,0.12 ± 0.057,0.9873 ± 0.0032,0.00459 ± 0.0027
"CN(N=O)c1ccc(O)c(O)c1 [Me-3,4-dephostatin]",1.017 ± 0.0058,1.01 ± 0.017,1.007 ± 0.0058,1.05 ± 0.086,1.01 ± 0.011,1.02 ± 0.01
CCCN1CCC[C@@H](c2cccc(C#N)c2)C1 [S(-)-DS 121 hydrochloride],1.017 ± 0.0058,0.972 ± 0.034,1.01 ± 0.01,0.985 ± 0.033,1.02,1.04 ± 0.047
NCc1cc(O)no1 [Muscimol hydrobromide],1.006 ± 0.0069,0.993 ± 0.015,1.01 ± 0.013,0.992 ± 0.031,1.01,1.003 ± 0.0061
CCCN1CCC[C@@H]2Cc3n[nH]cc3C[C@H]21 [(-)-Quinpirole hydrochloride],0.982 ± 0.006,0.992 ± 0.018,0.867 ± 0.22,1.01 ± 0.016,0.985 ± 0.0087,0.9927 ± 0.0045
CCCN1CCC[C@@H]2Cc3n[nH]cc3C[C@H]21 (racemic) [(±)-Quinpirole dihydrochloride],1.013 ± 0.0058,1.01 ± 0.036,0.893 ± 0.19,1.03 ± 0.01,1.013 ± 0.0058,1.01 ± 0.011
CCN(CCCl)CCOC(C)=O [Acetylethylcholine mustard hydrochloride],1.01 ± 0.015,1.02 ± 0.034,1.01 ± 0.013,1.11 ± 0.061,0.995 ± 0.0046,1.01 ± 0.015
N.N.[Cl][Pt][Cl] [Cisplatin],–,–,1.01,–,–,–
Cn1c(CCCC(=O)O)nc2cc(N(CCCl)CCCl)ccc21 [bendamustine hydrochloride],1.02 ± 0.011,0.348 ± 0.02,1.007 ± 0.0058,0.7867 ± 0.0031,0.9937 ± 0.006,0.0218 ± 0.0032
"O=[N+]([O-])c1ccc(O[C@@H]2O[C@H](CO)[C@@H](O)[C@H](O)[C@H]2F)c([N+](=O)[O-])c1 [2,4-Dinitrophenyl 2-fluoro-2-deoxy-beta-D-glucopyranoside]",0.9917 ± 0.004,0.989 ± 0.02,0.991 ± 0.023,0.974 ± 0.03,0.9807 ± 0.0021,0.9817 ± 0.0064
Cc1o[nH]c(=O)c1CC(N)C(=O)O (racemic) [(±)-AMPA hydrobromide],0.995 ± 0.016,0.983 ± 0.016,0.999 ± 0.0095,0.994 ± 0.025,0.982 ± 0.0027,0.98 ± 0.007
"CC(N)c1cccc(Cl)c1Cl (racemic) [(±)-2,3-Dichloro-alpha-methylbenzylamine hydrochloride]",1.006 ± 0.0075,1.02 ± 0.011,1.003 ± 0.0064,1.013 ± 0.0058,0.9993 ± 0.0097,1.001 ± 0.0081
CCCCN1[C@@H]2CC[C@H]1CC(OC(c1ccc(F)cc1)c1ccc(F)cc1)C2 (some centres not stated) [JHW 007 hydrochloride],0.969 ± 0.017,0.629 ± 0.055,0.987 ± 0.011,0.969 ± 0.011,0.993 ± 0.003,0.228 ± 0.12
"CC(N)C(O)c1ccc(O)c(O)c1 (single isomer, unassigned; (-)) [(-)-alpha-Methylnorepinephrine]",1.01 ± 0.012,0.971 ± 0.044,0.995 ± 0.013,0.958 ± 0.034,0.9967 ± 0.0058,0.9977 ± 0.0032
C/C=C(/C)C(=O)O[C@H]1C(C)=C2[C@H]([C@@H]1OC(=O)CCCCCCC)[C@@](C)(OC(C)=O)C[C@H](OC(=O)CCC)[C@@]1(O)[C@H]2OC(=O)[C@@]1(C)O [Thapsigargin],0.0778 ± 0.015,0.0411 ± 0.016,0.215 ± 0.062,0.101 ± 0.029,0.0393 ± 0.014,0.00585 ± 0.0031
Clc1ccc(N2CC3CCC(C2)N3)nn1,1.003 ± 0.0064,0.979 ± 0.012,0.9903 ± 0.0074,0.9827 ± 0.004,0.9863 ± 0.0075,0.9843 ± 0.0086
C[C@@H]1O[C@@H](O[C@H]2C[C@@H](O)[C@]3(CO)[C@H]4[C@H](O)C[C@]5(C)[C@@H]([C@@H]6COC(=O)C6)CC[C@]5(O)[C@@H]4CC[C@]3(O)C2)[C@H](O)[C@H](O)[C@H]1O [Dihydroouabain],1.027 ± 0.0058,0.0138 ± 0.013,1.01 ± 0.015,0.143 ± 0.081,0.98 ± 0.017,0.00677 ± 0.002
C[C@@H]1O[C@@H](O[C@H]2C[C@@H](O)[C@]3(CO)[C@H]4[C@H](O)C[C@]5(C)[C@@H](C6=CC(=O)OC6)CC[C@]5(O)[C@@H]4CC[C@]3(O)C2)[C@H](O)[C@H](O)[C@H]1O [Ouabain],0.00947 ± 0.006,0.00628 ± 0.0019,0.0931 ± 0.013,0.07 ± 0.028,0.00711 ± 0.0021,0.00424 ± 0.002

Structure (SMILES),normalised cell viability [1],normalised cell viability [2],normalised cell viability [3],normalised cell viability [4],normalised cell viability [5],normalised cell viability [6]
NC(CCP(=O)(O)O)C(=O)O (racemic) [(±)-2-Amino-4-phosphonobutyric acid],0.9883 ± 0.0042,0.998 ± 0.0017,1.01 ± 0.014,1 ± 0.042,0.9923 ± 0.0071,0.9973 ± 0.0025
N[C@H](C(=O)O)c1cc(O)no1 (racemic) [(±)-Ibotenic acid],1.002 ± 0.0072,1 ± 0.032,0.991 ± 0.024,1.04 ± 0.096,0.9837 ± 0.0055,0.987 ± 0.012
Oc1cc2c(cc1O)[C@H]1c3ccccc3CN[C@@H]1CC2 (racemic) [Dihydrexidine hydrochloride],1.002 ± 0.0068,0.995 ± 0.005,1.002 ± 0.0076,0.994 ± 0.018,0.9917 ± 0.0059,0.9897 ± 0.0031
CS(=N)(=O)CC[C@H](N)C(=O)O (stereo partly drawn) [L-Methionine sulfoximine],1.003 ± 0.0058,1.01 ± 0.024,0.998 ± 0.01,0.948 ± 0.093,0.9987 ± 0.0023,1 ± 0.013
"NC(Cn1oc(=O)[nH]c1=O)C(=O)O (single isomer, unassigned; (+)) [(+)-Quisqualic acid]",1.01 ± 0.01,0.973 ± 0.028,1.01 ± 0.031,1.01 ± 0.021,1.01 ± 0.012,1.005 ± 0.0087
CN1CCN(c2ccc([N+](=O)[O-])c3no[n+]([O-])c23)CC1,0.984 ± 0.015,1.04 ± 0.011,0.993 ± 0.0076,1.01 ± 0.01,0.984 ± 0.011,0.988 ± 0.01
O=c1[nH]c2ccc(Cl)cc2c(N[C@@H]2CN3CCC2CC3)c1-c1nc2ccccc2[nH]1,0.43 ± 0.0081,0.0244 ± 0.0034,0.717 ± 0.02,0.0576 ± 0.015,0.0195 ± 0.0053,0.00294 ± 0.0014
O=C(N[C@H]1CN2CCC1CC2)c1ccc(Cl)cc1,1.02 ± 0.01,1.01 ± 0.022,1.023 ± 0.0058,1.02 ± 0.015,0.998 ± 0.0035,1.013 ± 0.0058
C[C@@]12N[C@@H](Cc3ccccc31)c1ccccc12 [(-)-MK-801 hydrogen maleate],1.01 ± 0.01,1.02 ± 0.026,1.013 ± 0.0058,1.05 ± 0.094,0.992 ± 0.0092,1 ± 0.017
C[C@@]12N[C@@H](Cc3ccccc31)c1ccccc12 [(-)-MK 801 Maleate],1.023 ± 0.0058,1.02,1.02 ± 0.011,1.03 ± 0.015,1.01,1.01
CC1Cc2cc3c(cc2C(c2ccc(N)cc2)=NN1)OCO3 (configuration not stated),1.01 ± 0.01,1.02 ± 0.021,1.01,1.01 ± 0.037,0.9943 ± 0.0035,0.9943 ± 0.006
COc1ccc2c(c1)[C@@]13CCCC[C@H]1[C@@H](C2)NCC3 [3-Methoxymorphinan hydrochloride],1.013 ± 0.0058,0.989 ± 0.03,1.02 ± 0.015,1.06 ± 0.058,1.003 ± 0.0058,1.01 ± 0.01
CC1(C(=O)O)C2CCC(O2)C1(C)C(=O)O (configuration not stated) [Cantharidic Acid],0.983 ± 0.016,0.0223 ± 0.0017,1.06 ± 0.015,0.137 ± 0.087,0.965 ± 0.025,0.0108 ± 0.0036
O=C(O)[C@@H]1[C@H](C(=O)O)[C@H]2CC[C@@H]1O2 [Endothall],1.01 ± 0.01,1.05 ± 0.01,1.007 ± 0.0058,1.07 ± 0.015,0.9967 ± 0.0025,1.007 ± 0.0058
C[C@@H]1O[C@H](C[N+](C)(C)C)C[C@H]1O (racemic) [(±)-Muscarine chloride],1.02 ± 0.011,1.03 ± 0.035,1.01 ± 0.015,1.05 ± 0.085,0.9963 ± 0.0047,1 ± 0.014
OC1CCCCC1N1CCC(c2ccccc2)CC1 (racemic) [(±)-Vesamicol hydrochloride],0.9747 ± 0.0049,0.91 ± 0.021,0.875 ± 0.21,0.978 ± 0.022,0.9897 ± 0.0025,0.9897 ± 0.0076
CC[C@@]1(O)C(=O)OCc2c1cc1n(c2=O)Cc2cc3ccccc3nc2-1 [(S)-(+)-Camptothecin],0.066 ± 0.014,0.00107 ± 0.0017,0.328 ± 0.025,0.0202 ± 0.0036,0.0279 ± 0.0022,-0.000721 ± 0.0022
Cc1ccccc1-n1c(Cn2cnc3c(N)ncnc32)nc2cccc(C)c2c1=O,1.003 ± 0.0058,1.02 ± 0.028,1 ± 0.015,1.02 ± 0.031,1 ± 0.017,1.01 ± 0.011
C=CCN1CC[C@]23CCCC[C@H]2[C@H]1Cc1ccc(O)cc13 [Levallorphan tartrate],1 ± 0.0089,1 ± 0.023,1.003 ± 0.0058,1.06 ± 0.064,0.9917 ± 0.0025,0.863 ± 0.23
N=C(NCCC[C@H](N)C(=O)O)N[N+](=O)[O-] [NG-Nitro-L-arginine],1.003 ± 0.0058,1.01 ± 0.022,1.01 ± 0.017,0.86 ± 0.24,1 ± 0.012,1.001 ± 0.0085
C=CCN1CCc2cccc3c2[C@H]1Cc1ccc(O)c(O)c1-3 [R(-)-N-Allylnorapomorphine hydrobromide],0.992 ± 0.0052,0.949 ± 0.0089,0.988 ± 0.011,0.968 ± 0.02,0.9917 ± 0.0042,0.9757 ± 0.0015
CNc1ccc2oc(C[C@H]3O[C@@]4(CC[C@H]3C)O[C@H]([C@H](C)C(=O)c3ccc[nH]3)[C@H](C)C[C@H]4C)nc2c1C(=O)O [Calcimycin],0.909 ± 0.018,0.0265 ± 0.002,1.01 ± 0.013,0.0205 ± 0.0037,0.91 ± 0.036,0.0377 ± 0.014
NC(CCCCCP(=O)(O)O)C(=O)O (racemic) [(±)-2-Amino-7-phosphonoheptanoic acid],0.98 ± 0.012,0.9763 ± 0.0025,0.9903 ± 0.005,0.97 ± 0.013,0.9873 ± 0.004,0.972 ± 0.0072
